Several values for one entry are separate records, joined by “and”; a condition that tells them apart may be missing. Equal values may be shown once. The campaign covered roughly 5,500 compounds. About 2,000 (36%) were called active. Not shown: some 18% with an inconclusive outcome. No stated cut-off is given here; in the data, active means normalized growth mostly below about 0.91 (no sharp cut-off); inconclusive means no clear call, values can overlap the other calls; inactive means mostly above about 0.92. Some of the results follow.
Assay: chemical genetic growth profiling, strain panel (AID 1159580);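 further: tested at 20 µM; growth read once vehicle control cultures reached saturation at 30 °C; 1 = growth at the plate median or of vehicle wells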
Details: S. cerevisiae deletion strains, growth OD

Measured: normalized growth

CNC(C)[C@H](O)c1ccccc1 (stereo partly drawn)
inactive: locus YAL013W, strain DEP1, stronger effect = lower value 1 | locus YAL021C, strain ccr4, stronger effect = lower value 1.03 | locus YAL026C, strain drs2, stronger effect = lower value 1.01 | locus YAL030W, strain snc1, stronger effect = lower value 1.01 | locus YBL061C, strain skt5, stronger effect = lower value 1.02 | locus YBR009C, strain hhf1, stronger effect = lower value 0.977 | locus YBR021W, strain FUR4, stronger effect = lower value 1.07 | locus YBR023C, strain chs3, stronger effect = lower value 1.01 | locus YBR171W, strain sec66, stronger effect = lower value 0.993 | locus YBR229C, strain ROT2, stronger effect = lower value 1.01 | locus YBR231C, strain swc5, stronger effect = lower value 1.01 | locus YBR279W, strain paf1, stronger effect = lower value 1 | locus YCL011C, strain gbp2, stronger effect = lower value 1.01 | locus YCL016C, strain dcc1, stronger effect = lower value 1.04 | locus YCL029C, strain bik1, stronger effect = lower value 1 | locus YCL061C, strain MRC1, stronger effect = lower value 0.995 | locus YCL069W, strain vba3, stronger effect = lower value 0.986 | locus YCR088W, strain abp1, stronger effect = lower value 0.989 | locus YDL005C, strain med2, stronger effect = lower value 0.999 | locus YDL035C, strain GPR1, stronger effect = lower value 1.05 | locus YDL040C, strain nat1, stronger effect = lower value 1 | locus YDL074C, strain BRE1, stronger effect = lower value 1.02 | locus YDL101C, strain DUN1, stronger effect = lower value 1.01 | locus YDL134C, strain PPH21, stronger effect = lower value 1.04 | locus YDL185W, strain tfp1, stronger effect = lower value 0.991 | locus YDL192W, strain arf1, stronger effect = lower value 0.998 | locus YDR001C, strain nth1, stronger effect = lower value 0.996 | locus YDR069C, strain doa4, stronger effect = lower value 1.02 | locus YDR101C, strain arx1, stronger effect = lower value 1.02 | locus YDR137W, strain rgp1, stronger effect = lower value 1 | locus YDR159W, strain sac3, stronger effect = lower value 0.995 | locus YDR162C, strain NBP2, stronger effect = lower value 1.02 | locus YDR195W, strain ref2 1.01 | locus YDR297W, strain sur2, stronger effect = lower value 1.01 | locus YDR318W, strain mcm21, stronger effect = lower value 1 | locus YDR334W, strain swr1, stronger effect = lower value 0.983 | locus YDR335W, strain msn5, stronger effect = lower value 1.03 | locus YDR388W, stronger effect = lower value 0.995 | locus YDR392W, strain spt3, stronger effect = lower value 1.05 | locus YDR502C, strain sam2, stronger effect = lower value 0.997 | locus YEL003W, strain gim4, stronger effect = lower value 0.992 | locus YEL037C, strain rad23, stronger effect = lower value 0.986 | locus YEL061C, strain CIN8 (second series), stronger effect = lower value 0.993 | locus YEL061C, strain CIN8, stronger effect = lower value 1.02 | locus YER015W, strain faa2, stronger effect = lower value 1.01 | locus YER016W, strain bim1, stronger effect = lower value 1.03 | locus YER110C, stronger effect = lower value 0.986 | locus YER111C, strain swi4, stronger effect = lower value 1 | locus YER155C, strain BEM2 (second series), stronger effect = lower value 1.02 | locus YER155C, strain BEM2, stronger effect = lower value 1.01 | locus YER167W, strain BCK2, stronger effect = lower value 1.02 | locus YFR010W, strain ubp6, stronger effect = lower value 0.96 | locus YGL078C, strain dbp3, stronger effect = lower value 0.994 | locus YGL086W, strain mad1, stronger effect = lower value 1.01 | locus YGL167C, strain pmr1, stronger effect = lower value 1.01 | locus YGL173C, strain kem1, stronger effect = lower value 1.01 | locus YGL227W, strain vid30, stronger effect = lower value 0.994 | locus YGL240W, strain doc1, stronger effect = lower value 0.993 | locus YGL248W, strain PDE1, stronger effect = lower value 1.02 | locus YGL253W, strain hxk2, stronger effect = lower value 1.01 | locus YGR078C, strain PAC10, stronger effect = lower value 1.02 | locus YGR135W, strain pre9, stronger effect = lower value 0.986 | locus YGR229C, strain SMI1, stronger effect = lower value 1.02 | locus YGR252W, strain gcn5, stronger effect = lower value 0.98 | locus YHR013C, strain ard1, stronger effect = lower value 1.04 | locus YHR027C, strain rpn1, stronger effect = lower value 0.998 | locus YHR030C, strain SLT2, stronger effect = lower value 1.02 and 1.05 | locus YHR079C, strain IRE1 (second series), stronger effect = lower value 1 | locus YHR079C, strain IRE1, stronger effect = lower value 1.03 | locus YHR094C, strain hxt1, stronger effect = lower value 0.989 | locus YHR129C, strain ARP1, stronger effect = lower value 1.01 | locus YHR142W, strain chs7, stronger effect = lower value 1 | locus YHR200W, strain rpn10, stronger effect = lower value 0.999 | locus YIL066C, strain RNR3, stronger effect = lower value 1.03 | locus YIL073C, strain SPO22, stronger effect = lower value 0.991 | locus YIL125W, strain kgd1, stronger effect = lower value 1 | locus YIR030C, strain dcg1, stronger effect = lower value 1 | locus YJL092W, strain hpr5, stronger effect = lower value 1 | locus YJL095W, strain BCK1 (second series), stronger effect = lower value 1.01 | locus YJL095W, strain BCK1, stronger effect = lower value 1.01 and 1.06 | locus YJL115W, strain asf1, stronger effect = lower value 0.993 | locus YJL129C, strain trk1, stronger effect = lower value 1.01 | locus YJL134W, strain LCB3, stronger effect = lower value 1 | locus YJL154C, strain vps35, stronger effect = lower value 0.986 | locus YJL164C, strain tpk1, stronger effect = lower value 1.01 | locus YJL166W, strain qcr8, stronger effect = lower value 1.01 | locus YJL168C, strain set2, stronger effect = lower value 0.991 | locus YJL187C, strain SWE1 (second series), stronger effect = lower value 1.01 | locus YJL187C, strain SWE1, stronger effect = lower value 1.02 | locus YJR043C, strain POL32, stronger effect = lower value 1.04 | locus YJR066W, strain TOR1, stronger effect = lower value 0.972 | locus YKL009W, strain mrt4, stronger effect = lower value 0.992 | locus YKL068W, stronger effect = lower value 0.995 | locus YKL085W, strain MDH1 (second series), stronger effect = lower value 1.03 | locus YKL085W, strain MDH1, stronger effect = lower value 1.03 | locus YKL160W, strain elf1, stronger effect = lower value 1.05 | locus YKL190W, strain CNB1, stronger effect = lower value 1.01 | locus YKR001C, strain vps1, stronger effect = lower value 0.997 | locus YKR026C, strain gcn3, stronger effect = lower value 0.995 | locus YKR091W, strain srl3, stronger effect = lower value 1 | locus YLL001W, strain dnm1, stronger effect = lower value 1.02 | locus YLL026W, stronger effect = lower value 1.02 | locus YLL041C, strain sdh2, stronger effect = lower value 0.996 | locus YLR027C, strain aat2, stronger effect = lower value 1.02 | locus YLR039C, strain RIC1, stronger effect = lower value 0.978 | locus YLR058C, strain SHM2, stronger effect = lower value 1.01 | locus YLR102C, strain apc9, stronger effect = lower value 0.986 | locus YLR113W, strain HOG1, stronger effect = lower value 1.08 | locus YLR221C, strain rsa3, stronger effect = lower value 0.984 | locus YLR258W, strain gsy2, stronger effect = lower value 1.03 | locus YLR262C, strain YPT6 (second series), stronger effect = lower value 0.972 | locus YLR262C, strain YPT6, stronger effect = lower value 0.983 | locus YLR268W, strain sec22, stronger effect = lower value 0.993 | locus YLR320W, strain mms22, stronger effect = lower value 0.994 | locus YLR330W, strain CHS5, stronger effect = lower value 1.01 | locus YLR342W, strain FKS1 (second series), stronger effect = lower value 1.05 | locus YLR342W, strain FKS1, stronger effect = lower value 1.02 | locus YLR357W, strain rsc2, stronger effect = lower value 0.958 | locus YLR370C, strain arc18, stronger effect = lower value 1.03 | locus YLR371W, strain rom2, stronger effect = lower value 0.987 | locus YLR384C, strain iki3, stronger effect = lower value 0.995 | locus YLR418C, strain cdc73, stronger effect = lower value 1.01 | locus YML016C, strain PPZ1, stronger effect = lower value 1.01 | locus YML032C, strain rad52, stronger effect = lower value 1 | locus YML120C, strain ndi1, stronger effect = lower value 0.996 | locus YML124C, strain tub3, stronger effect = lower value 0.991 | locus YMR058W, strain fet3, stronger effect = lower value 0.999 | locus YMR078C, strain ctf18, stronger effect = lower value 0.989 | locus YMR125W, strain sto1, stronger effect = lower value 0.955 | locus YMR129W, stronger effect = lower value 1.02 | locus YMR205C, strain PFK2, stronger effect = lower value 1 | locus YMR223W, strain ubp8, stronger effect = lower value 0.998 | locus YMR231W, strain pep5, stronger effect = lower value 1 | locus YMR263W, strain SAP30, stronger effect = lower value 1.01 | locus YMR307W, strain GAS1, stronger effect = lower value 1.17 | locus YNL067W, strain RPL9B, stronger effect = lower value 1 | locus YNL071W, strain lat1, stronger effect = lower value 0.991 | locus YNL183C, strain NPR1, stronger effect = lower value 0.982 | locus YNL209W, strain ssb2, stronger effect = lower value 0.999 | locus YNL233W, strain BNI4, stronger effect = lower value 1.02 | locus YNL248C, strain rpa49, stronger effect = lower value 0.969 | locus YNL250W, strain rad50, stronger effect = lower value 0.989 | locus YNL271C, strain bni1, stronger effect = lower value 0.982 | locus YNL298W, strain CLA4, stronger effect = lower value 1.02 | locus YNL307C, strain MCK1, stronger effect = lower value 1 | locus YNL322C, strain KRE1 (second series), stronger effect = lower value 1.01 | locus YNL322C, strain KRE1, stronger effect = lower value 1.05 | locus YNR049C, strain mso1, stronger effect = lower value 0.996 | locus YNR052C, strain pop2, stronger effect = lower value 1 | locus YOL006C, strain TOP1, stronger effect = lower value 1.16 | locus YOL012C, strain htz1 1.33 | locus YOL147C, strain pex11, stronger effect = lower value 0.982 | locus YOR001W, strain rrp6, stronger effect = lower value 0.934 | locus YOR061W, strain CKA2, stronger effect = lower value 1.02 | locus YOR069W, strain VPS5, stronger effect = lower value 1.01 | locus YOR070C, strain gyp1, stronger effect = lower value 1.02 | locus YOR080W, strain dia2, stronger effect = lower value 1.01 | locus YOR083W, strain WHI5, stronger effect = lower value 1.04 | locus YOR106W, strain vam3, stronger effect = lower value 1.03 | locus YOR136W, strain idh2, stronger effect = lower value 1 | locus YOR144C, strain elg1, stronger effect = lower value 0.995 | locus YOR184W, strain ser1, stronger effect = lower value 1 | locus YOR231W, strain MKK1, stronger effect = lower value 1.06 | locus YOR265W, strain rbl2, stronger effect = lower value 1.01 | locus YOR270C, strain vph1, stronger effect = lower value 0.952 | locus YOR290C, strain snf2, stronger effect = lower value 1.06 | locus YOR316C, strain cot1, stronger effect = lower value 0.995 | locus YPL051W, strain arl3, stronger effect = lower value 1.03 | locus YPL055C, strain LGE1, stronger effect = lower value 1.01 | locus YPL078C, strain atp4, stronger effect = lower value 1.03 | locus YPL106C, strain sse1, stronger effect = lower value 1.04 | locus YPL240C, strain hsp82, stronger effect = lower value 0.992 | locus YPL256C, strain CLN2, stronger effect = lower value 1.04 | locus YPR119W, strain clb2, stronger effect = lower value 0.991 | locus YPR141C, strain kar3, stronger effect = lower value 0.985 | locus YPR163C, strain tif3, stronger effect = lower value 0.998 | locus YPR167C, strain met16, stronger effect = lower value 0.99 | strain wtn01, stronger effect = lower value 1
